The results in this text go back to PubChem BioAssay AID504648 (National Center for Advancing Translational Sciences (NCATS), 2011).

Structures are written as SMILES. About 610 (0.16%) of roughly 390,000 compounds were called active. About 4% were inconclusive and are not listed. The call rests on the fitted dose curve; in most records, active means well fitted inhibition curve with a large enough effect; inconclusive means small, poorly fitted or top-dose-only effect, or effect the other way, or another doubt; inactive means no such curve, though single readings can be large or run the other way. Shown is part of a subset that was picked to be rich in actives. Where a call stands in place of a potency, no number is given.
Potency means the concentration at half of the fitted maximal effect.

The experiment can be described thus: Nrf2 qHTS screen for inhibitors: counterscreen for cytotoxicity. As to conditions: A549 ARE-Fluc cells, CellTiter-Fluor viability, 18-24 h; series mostly up to 46 µM. In a few lines: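 A549 ARE_Fluc cells in 5% FBS OPTI-MEM were exposed to compounds in concentration-response for 18-24 h at 37 deg C. Viability was read by CellTiter-Fluor fluorescence (Ex 405/Em 525) after 30 min, before the luciferase read.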
On to `O=C1CCCC2=C1[C@@]1(CCC(c3ccccc3)C1)N=C(Nc1nc3ccccc3o1)N2` (some centres not stated), for which the Potency result was “inactive”.

In the case of `CCc1cccc(NC(=O)c2cnc(N3CCOCC3)c3ccccc23)c1`, the Potency result was “inactive”.

Turning to `O=C1NS(=O)(=O)c2ccccc21`, the Potency entry was “inactive”.

As to `CSc1ncc(Cl)c(C(=O)Nc2ccc(S(=O)(=O)N3CCCC(C)C3)cc2)n1` (configuration not stated), the Potency entry is “inactive”.

Take `CCOc1ccccc1NC(=O)CN1CCCN(Cc2cccc(Cl)c2)S1(=O)=O`: the Potency entry was “inactive”.

Consider `O=C(NCC1CC1)C1(C(F)(F)F)C/C(=C\CCO)CCCO1` (configuration not stated), for which the Potency result was “inactive”.

For `O=C(Nc1nc2ccc([N+](=O)[O-])cc2s1)c1ccc(S(=O)(=O)N2CCCc3ccccc32)cc1`, the Potency was 9.2 µM (active).

Consider `O=[S+]([O-])(c1ccc(OC(F)(F)F)cc1)N1CCN([S+](=O)([O-])c2ccc3c(c2)OCCO3)CC1`, for which the Potency entry was “inactive”.

As for `CCn1cc(/C=C2/SC(=S)NC2=O)c(C)n1`, the Potency is 18.4 µM (active).

For the compound `COc1ccc(-c2nc(S(=O)(=O)c3ccccc3)c(N3CCCCC3)o2)cc1`, the Potency entry is “inactive”.

Turning to `C=C1CCN(Cc2ccc(OC)cc2)S(=O)(=O)c2ccccc21`, the Potency result was “inactive”.

For the compound `CCOC(=O)c1c(C)[nH]c(C)c1S(=O)(=O)N(C)CC(=O)N1CCN(c2ccccc2)CC1`, the Potency result is “inactive”.

Take `Cc1cc(C)n2ncc(C(=O)N3CCCC3)c2n1`: the Potency result is “inactive”.

As to `O=C1C[C@@H](c2ccc3ccccc3c2)N1S(=O)(=O)c1ccccc1[N+](=O)[O-]`, the Potency result was “inactive”.

For `CCCS(=O)(=O)Nc1cccc(-c2cn3ccsc3n2)c1`, the Potency result is “inactive”.

In the case of `CCN(CC)CCC(c1ccc2c(c1)OCO2)c1c(OC)cc(OC)c2c(-c3ccccc3)cc(=O)oc12` (configuration not stated), the Potency result is “inactive”.

Take `Cn1nnnc1Sc1ncnc2scc(-c3ccccc3[N+](=O)[O-])c12`: the Potency entry was “inactive”.

With `C=C1CCN(C(CC(C)C)C(=O)NCc2cc(OC)c(OC)c(OC)c2)S(=O)(=O)c2ccccc21` (configuration not stated), the Potency result is “inactive”.

Regarding `COc1ccc(C2CC(O)(c3ccccc3)Oc3cc(C)cc(C)c32)cc1` (configuration not stated), the Potency result was “inactive”.

Regarding `COc1cccc(C2c3c(ncn(-c4cccc(Br)c4)c3=N)Oc3ccc4ccccc4c32)c1` (configuration not stated), the Potency result was “inactive”.

On to `COc1ccc(C(=O)NC(=S)N2CCNC(=O)C2CC(=O)OC(C)C)cc1` (configuration not stated), for which the Potency entry was “inactive”.

Regarding `Cc1ccc(NC(=O)C(Cc2ccccc2)NS(=O)(=O)c2ccc3c(c2)oc(=O)n3C)cc1C` (configuration not stated), the Potency result is “inactive”.

Turning to `COc1cccc(C(=O)NC2CCN(C#N)CC2)c1`, the Potency entry was “inactive”.

As to `Cc1c(Cl)cccc1-c1ccc(CNCCCSc2nnnn2C)o1`, the Potency result is “inactive”.

Consider `COc1ccc(C2Nc3ccccc3C(=O)N2Cc2ccc(Cl)cc2)cc1COc1ccc(NC(C)=O)cc1` (configuration not stated), for which the Potency result was “inactive”.

Consider `NS(=O)(=O)c1ccc2nc(NC(=O)COc3ccccc3)sc2c1`, for which the Potency result was “inactive”.

`CN(C)c1ccc(Nc2c3c4c(cccc4n(C)c2=O)C(=O)c2ccccc2-3)cc1`: the Potency is 14.6 µM (active).

In the case of `Cc1ccc(NS(=O)(=O)c2ccc(C(=O)NCCCN3CCOCC3)cc2)cc1`, the Potency result is “inactive”.

For the compound `CC(=O)Nc1ccc(S(=O)(=O)N2N=NC3C2C2CC4C3(CN(C(=O)OC(C)(C)C)S4(=O)=O)O2)cc1` (configuration not stated), the Potency entry is “inactive”.

For `O=C(Nc1cccc2cccnc12)C(F)(F)F`, the Potency entry is “inactive”.

For the compound `O=C(Nc1nnc(S(=O)(=O)N2CCCc3ccccc32)s1)c1cccc(F)c1`, the Potency entry is “inactive”.

Turning to `Cc1ccc(C(=O)NC2CCN(C#N)CC2)cc1`, the Potency result was “inactive”.

In the case of `N#Cc1nc(NCc2ccc(Cl)c(Cl)c2)c2ncn(CCCO)c2n1`, the Potency result was “inactive”.

In the case of `Oc1ccc(Cl)cc1C1C=C(c2ccc3c(c2)OCO3)NC(c2ccc(F)c(Br)c2)N1` (configuration not stated), the Potency entry is “inactive”.

With `O=c1ccc2c(-c3ccccc3S(=O)(=O)O)c3ccc(O)c(O)c3oc-2c1O`, the Potency was 13 µM (active).

With `CCN1CCN(CCCNC(=O)c2ccc3c(c2)sc2nc(-c4ccc(OC)cc4)cn23)CC1`, the Potency entry is “inactive”.

Regarding `O=[N+]([O-])c1ccc(S(=O)(=O)N2CCN(c3nc(-c4ccccc4)nc4ccccc34)CC2)cc1`, the Potency result was “inactive”.
